Results on 17 compounds are retold here after PubChem BioAssay.

Active and inactive are the calls of the source.

Test [1] has as its system Plasmodium falciparum Sir2 (PF13_0152, Sir2A). The test is described as follows: Plasmodium falciparum Sir2A binding compounds – biochemical, small-molecule microarray, 635 nm fluorescence, primary screen (AID 1098).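 Note: score merges spot fluorescence intensity with its signal-to-noise ratio.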 As to conditions: fluorescence 635 nm, higher = more signal.
The nature of test [2]: probe aDKK1 binding to arrayed compounds – biochemical, biotinylated probe, 635/667 nm fluorescence, primary screen (AID 1099).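 Note: score merges 667nm spot fluorescence with signal to noise across triplicate slides; reference of the scale not given here.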 As to conditions: small-molecule microarray, higher = more signal.
The nature of test [3]: probe aCHRDL2 binding to arrayed compounds – biochemical, biotinylated probe, 635/667 nm fluorescence, primary screen (AID 1100). The conditions noted are these: small-molecule microarray, higher = more signal.
A short description of test [4]: change in splice reporter luminescence, either direction, cell-based, HEK293, spliceosome inhibition project, primary screen (AID 1101).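 Note: HEK293 cells carrying a splicing-competent luciferase reporter gene; test concentration not given here.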 As to conditions: HEK293 splicing luciferase reporter, 24 h, higher = more signal, called active from +8 up or from −8 down.
In test [5] the target is Fibroblast growth factor 10 (Homo sapiens) (UniProt O15520). The test is described as follows: compounds binding fibroblast growth factor 10 – biochemical, small-molecule microarray, 635 nm fluorescence, primary screen (AID 1102). As to conditions: FGF10 binding, fluorescence 635 nm, higher = more signal.
In test [6] the test system is glycogen synthase kinase-3 (GSK3A per assay name; protocol says GSK3B). The test is described as follows: compounds binding glycogen synthase kinase-3 – biochemical, small-molecule microarray, 635 nm fluorescence, GSK3A, primary screen (AID 1103). Note: the record names both GSK3A and GSK3B. The conditions noted are these: fluorescence 635 nm, higher = more signal.
Test [7] addresses Epidermal growth factor receptor (Homo sapiens) (UniProt P00533). Put plainly: compounds binding epidermal growth factor receptor – biochemical, small-molecule microarray, 635 nm fluorescence, primary screen (AID 1104).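 Note: score merges 667 nm emission intensity with spot signal to noise over triplicate slides.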 As to conditions: EGFR binding, higher = more signal.
In test [8] the target is Follistatin-related protein 3 (Homo sapiens) (UniProt O95633). The test is described as follows: compounds binding follistatin-related protein 3 – biochemical, small-molecule microarray, 635 nm fluorescence, primary screen (AID 1105).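 Note: score merges emission near 667 nm and signal to noise per printed spot across three slides.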 As to conditions: FSTL3 binding, higher = more signal.
For test [9], the target named is Dickkopf-related protein 1 (Homo sapiens) (UniProt O94907). The test is described as follows: small molecules binding DKK1 protein – biochemical, small-molecule microarray, 635 nm fluorescence scan, primary screen (AID 1106).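 Note: score merges emission near 667 nm with signal to noise over three replicate slides.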 As to conditions: higher = more signal.
Test [10] relates to Inhibin beta A chain (activin A). The test is described as follows: small molecules binding activin A – biochemical, small-molecule microarray, 635 nm fluorescence scan, primary screen (AID 1107).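 Note: mouse activin A protein probed at 4.33 µg/mL on printed slides; score merges bound-protein fluorescence near 667 nm with spot signal-to-noise.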 As to conditions: INHBA, higher = more signal.

Chain of Dickkopf-related protein 1 (Homo sapiens) (O94907 whole entry, looked up): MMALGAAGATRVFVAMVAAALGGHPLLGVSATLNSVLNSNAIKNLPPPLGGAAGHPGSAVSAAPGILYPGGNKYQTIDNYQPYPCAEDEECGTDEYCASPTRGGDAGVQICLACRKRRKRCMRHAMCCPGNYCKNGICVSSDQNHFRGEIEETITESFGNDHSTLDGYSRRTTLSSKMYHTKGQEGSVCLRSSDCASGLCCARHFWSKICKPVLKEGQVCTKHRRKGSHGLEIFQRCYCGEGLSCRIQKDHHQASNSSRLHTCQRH
Chain of Follistatin-related protein 3 (Homo sapiens) (O95633 whole entry, looked up): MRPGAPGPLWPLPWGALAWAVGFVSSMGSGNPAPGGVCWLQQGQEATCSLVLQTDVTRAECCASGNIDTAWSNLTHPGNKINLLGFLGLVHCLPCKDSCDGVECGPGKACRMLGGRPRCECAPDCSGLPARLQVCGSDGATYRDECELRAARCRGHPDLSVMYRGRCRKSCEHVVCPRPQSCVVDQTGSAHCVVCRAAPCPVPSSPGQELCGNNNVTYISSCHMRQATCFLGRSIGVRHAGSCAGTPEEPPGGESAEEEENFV
Chain of Fibroblast growth factor 10 (Homo sapiens) (O15520 whole entry, looked up): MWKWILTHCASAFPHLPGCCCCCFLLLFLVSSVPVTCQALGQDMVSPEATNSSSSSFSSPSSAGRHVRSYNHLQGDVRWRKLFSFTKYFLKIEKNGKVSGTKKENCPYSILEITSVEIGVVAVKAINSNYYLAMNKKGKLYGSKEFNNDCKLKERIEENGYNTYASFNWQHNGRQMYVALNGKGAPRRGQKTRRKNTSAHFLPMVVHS
Chain of Epidermal growth factor receptor (Homo sapiens) (P00533 whole entry, looked up): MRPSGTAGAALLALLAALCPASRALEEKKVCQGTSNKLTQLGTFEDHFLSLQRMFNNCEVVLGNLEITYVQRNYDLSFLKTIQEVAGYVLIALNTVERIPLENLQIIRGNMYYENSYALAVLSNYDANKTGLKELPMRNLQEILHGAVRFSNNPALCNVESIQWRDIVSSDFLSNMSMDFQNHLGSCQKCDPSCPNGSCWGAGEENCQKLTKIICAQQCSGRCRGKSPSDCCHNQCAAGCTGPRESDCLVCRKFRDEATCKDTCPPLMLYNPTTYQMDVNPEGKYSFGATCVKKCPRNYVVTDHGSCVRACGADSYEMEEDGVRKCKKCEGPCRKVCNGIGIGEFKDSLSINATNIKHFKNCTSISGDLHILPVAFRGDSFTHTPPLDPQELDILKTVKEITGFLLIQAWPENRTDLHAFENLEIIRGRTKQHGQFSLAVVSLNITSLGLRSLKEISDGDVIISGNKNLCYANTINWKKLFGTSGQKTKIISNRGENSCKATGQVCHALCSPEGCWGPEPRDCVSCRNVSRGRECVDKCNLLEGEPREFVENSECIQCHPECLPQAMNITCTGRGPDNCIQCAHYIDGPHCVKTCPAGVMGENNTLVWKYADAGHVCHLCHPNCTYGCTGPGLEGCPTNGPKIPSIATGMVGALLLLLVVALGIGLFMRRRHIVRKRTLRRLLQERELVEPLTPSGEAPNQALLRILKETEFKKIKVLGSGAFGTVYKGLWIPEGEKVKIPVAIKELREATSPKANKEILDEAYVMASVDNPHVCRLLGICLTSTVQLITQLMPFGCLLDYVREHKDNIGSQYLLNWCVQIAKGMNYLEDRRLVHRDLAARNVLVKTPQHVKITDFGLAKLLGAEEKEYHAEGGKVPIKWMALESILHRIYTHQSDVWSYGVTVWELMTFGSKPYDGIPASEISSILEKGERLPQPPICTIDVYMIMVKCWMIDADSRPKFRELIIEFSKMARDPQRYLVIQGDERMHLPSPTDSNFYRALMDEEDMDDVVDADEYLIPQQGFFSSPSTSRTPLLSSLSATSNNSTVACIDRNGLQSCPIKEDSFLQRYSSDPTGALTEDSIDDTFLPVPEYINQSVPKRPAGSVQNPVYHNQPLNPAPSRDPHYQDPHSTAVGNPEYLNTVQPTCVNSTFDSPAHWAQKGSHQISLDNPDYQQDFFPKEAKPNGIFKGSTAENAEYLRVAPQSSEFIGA

With `COCC(=C=CC[C@@H](O)c1ccc(OCCO)cc1)C[C@@H](O)c1ccccn1`, the composite z-score in [1] is 0.0525; in test [2], -0.201; in test [3], -0.288; in test [5], 0.377; in [6], 0.0621; in test [7] it was 0.0724. Also, the composite z-score in test [8] was 0.439; in test [9] it was 0.0579; in test [10], 1.18. For the same compound, the z-score in [4] was 0.0733 (inactive).

On to `[N-]=[N+]=NCc1ccccc1C[C@@]1(C(=O)NCC(O)CO)N=C(c2ccc(OCCCO)cc2)O[C@@H]1c1ccccc1` (stereo not given in full), for which the composite z-score is 0.048 in test [1]; 1.15 in test [2]; 1.22 in test [3]; -0.181 in test [5]; -0.538 in test [6]; -0.455 in test [7]. The composite z-score was -1.3 in test [8], -1.58 in test [9] and 0.377 in test [10]. Further, the z-score in test [4] is -0.195 (inactive).

Turning to `Cc1ccc(S[C@]2(C(=O)NCC(C)C)CC(=O)N(Cc3cc(C(F)(F)F)cc(C(F)(F)F)c3)[C@@H]2c2ccc(CO)cc2)cc1`, the composite z-score in test [1] is 0.889; in test [2], 0.209; in test [3], 0.736; in [5], -0.417; in test [6], -0.725; in [7], -1.25. The composite z-score in test [8] is -0.634; in test [9] it was -0.326; in test [10], 0.96. Further, in [4], the z-score was 0.585 (inactive).

Take `C=C(C(=O)CC[C@H](OC(C)=O)c1ccccc1OCCO)C(C)C`: the composite z-score in [1] is 0.78; in test [2] it was -0.287; in [3] it was 0.006; in [5] it was 1.28; in test [6], -1.29; in [7] it was -0.803. The composite z-score was -0.226 in test [8], -0.284 in [9] and -0.139 in test [10]. For the same compound, the z-score in test [4] was -1.94 (inactive).

In the case of `COC(=O)[C@@]1(Cc2ccccc2)[C@H]2c3cc(C(=O)N(C)C)n(Cc4ccc(OC)c(OC)c4)c3C[C@H]2CN1C(=O)c1ccccc1`, the composite z-score was determined as 0.0313 in test [1]; 0.905 in [2]; 0.94 in test [3]; 1.44 in [5]; 0.454 in [6]; 0.568 in test [7]. The composite z-score was 0.609 in test [8], -0.833 in test [9] and 0.67 in [10]. Besides, in [4], the z-score is -4.08 (inactive).

Turning to `O=C1NC(=O)C2C1C=CC(C(O)c1ccc(I)cc1)N2Nc1ccc(Cl)cc1Cl` (stereo not given), the composite z-score was 1.03 in [1]; 0.418 in test [2]; 1.08 in [3]; 0.41 in [5]; 0.782 in test [6]; -0.079 in test [7]. In addition, the figures for the composite z-score in [8], in test [9] and in test [10] were 0.425, -0.235 and 0.871, respectively. For the same compound, the z-score in test [4] was -1.09 (inactive).

Regarding `Cc1c(NC(=O)/C(C#N)=C/c2cccc([N+](=O)[O-])c2)c(=O)n(-c2ccccc2)n1C`, the composite z-score in test [1] was 0.141; in test [2], -0.123; in test [3], -0.413; in [5], 0.455; in test [6], 0.797; in [7], 0.53. In addition, the values for the composite z-score in test [8], in test [9] and in [10] were 0.53, 0.561 and 0.107, respectively. Besides, the z-score in [4] is -0.911 (inactive).

Take `O=C(CS)NCCCCCNC(=O)[C@@H]1C[C@@H]2C(=O)NCC(=O)N2[C@@H]1c1ccc(O)cc1`: the composite z-score was 0.793 in test [1]; -0.179 in [2]; 0.347 in test [3]; 0.528 in [5]; 0.692 in test [6]; 0.17 in test [7]. Besides, the composite z-score in [8] is 0.157; in test [9] it was -0.109; in [10], 0.606. Moreover, the z-score in test [4] was 0.0774 (inactive).

Take `CCCCCCc1nc(-c2ccc(-c3ccc(Cl)c(Cl)c3)o2)cc2c1[Si](C(C)C)(C(C)C)O[C@H]2c1ccccc1`: the composite z-score in test [1] is 0.0593; in [2], -0.294; in test [3], 0.0787; in [5], -0.515; in test [6], -1.26; in test [7], -0.287. Also, the figures for the composite z-score in [8], in [9] and in test [10] were -0.737, 0.0981 and 0.62, respectively. For the same compound, in test [4], the z-score was -0.112 (inactive).

With `COc1ccc(C#Cc2ccc3c(c2)[C@]2(C(=O)N3)[C@H](c3ccc(O)cc3)N3[C@H](c4ccccc4)[C@H](c4ccccc4)OC(=O)[C@H]3[C@@H]2C(=O)N2CCc3cc(OC)c(OC)cc3C2)cc1`, the composite z-score in test [1] is 1.46; in test [2] it was -0.157; in [3] it was -0.208; in test [5], 0.768; in test [6], 1.26; in test [7] it was 0.469. Moreover, the composite z-score in test [8] came out at 0.853; in test [9], 0.31; in [10] it was 0.155. Further, the z-score in test [4] was 1.34 (inactive).

Turning to `CC(C)CCC[C@@H](C)[C@H]1CC[C@@]2(C)C3=C(CC[C@]12C)[C@@]1(C)CC[C@H](OC(=O)c2ccc(C(F)(F)F)nc2)C(C)(C)C1CC3` (stereo not given in full), the composite z-score in [1] is 0.22; in test [2], -0.514; in [3] it was -0.491; in [5], 0.595; in test [6] it was 0.714; in [7], 0.471. Further, the composite z-score in test [8] was 0.627; in test [9] it was 0.418; in [10], -0.0544. Moreover, the z-score in [4] was -0.895 (inactive).

Turning to `NCCCCCCNC(=O)[C@H]1C[C@H]2C(=O)N[C@@H](Cc3ccccc3)C(=O)N2[C@H]1c1cccc(OCCO)c1`, the composite z-score in test [1] worked out at 0.809; in [2], 0.682; in test [3], 0.713; in [5], 0.324; in test [6], 0.0638; in [7], 0.13. Moreover, the composite z-score is 0.362 in [8], -0.0608 in [9] and 0.101 in test [10]. In addition, in [4], the z-score is -0.895 (inactive).

For the compound `COc1ccc(CCNC(=O)[C@@]2(C)c3ccccc3C(=O)N(c3ccc(C)cn3)[C@H]2c2ccc(CO)cc2)cc1`, the composite z-score in test [1] was -0.697; in [2], -0.0508; in [3] it was 0.156; in test [5] it was -1.2; in [6] it was -0.831; in test [7], -1.03. Moreover, the composite z-score in test [8] was -1.06; in test [9] it was -0.905; in test [10], 0.453. In [4], the z-score was 0.981 (inactive).

In the case of `COC(=O)[C@]1(Cc2ccccc2)N=C(c2ccc(OCCCO)cc2)O[C@@H]1c1ccccc1N=[N+]=[N-]`, the composite z-score is 1.54 in [1]; 0.124 in test [2]; 0.527 in [3]; 0.79 in test [5]; 0.519 in test [6]; -0.0527 in test [7]. Also, the composite z-score in test [8] is 0.257; in [9] it was -0.0949; in test [10] it was 0.796. For the same compound, the z-score in [4] was -1.56 (inactive).

For the compound `CC(C)NC(=O)[C@@H]1c2ccccc2C(=O)N(C(C)C)[C@H]1c1ccc(CO)cc1`, the composite z-score in [1] was -0.509; in test [2], -0.29; in [3], 0.91; in test [5], -0.633; in [6], 0.134; in [7] it was -1. The composite z-score is -0.994 in [8], -1.72 in [9] and -0.751 in test [10]. Moreover, in test [4], the z-score was -0.0664 (inactive).

Regarding `COC(=O)[C@H](Cc1ccccc1)N[C@H](/C=C/C1CC1)[C@@H](O)Cc1ccccc1`, the composite z-score is -0.111 in test [1]; -0.351 in test [2]; 0.327 in test [3]; -0.66 in test [5]; -1.22 in test [6]; -0.579 in [7]. In addition, the results for the composite z-score in test [8], in test [9] and in test [10] were -0.244, -0.506 and 0.0419, respectively. For the same compound, the z-score in [4] was -1.16 (inactive).

For `NC(=O)[C@@H]1[C@H]2C(=O)O[C@H](c3ccccc3)[C@H](c3ccccc3)N2[C@H](c2ccc(O)cc2)[C@@]12C(=O)Nc1ccc(C#CC3=CCCCC3)cc12`, the composite z-score was 0.735 in test [1]; -0.0562 in [2]; -0.42 in test [3]; 0.676 in test [5]; 0.439 in test [6]; -0.122 in [7]. For the same compound, the results for the composite z-score in test [8], in test [9] and in test [10] were 0.31, -0.333 and 0.763, respectively. For the same compound, the z-score in test [4] was -2.28 (inactive).
